# Experimental data from publication PMC4552634, “A New Set of Chemical Starting Points with Plasmodium falciparum Transmission-Blocking Potential for Antimalarial Drug Discovery” (PLoS ONE, 2015).
# Like-named read-outs stand apart in the source and are kept apart here. About 3,200 (25%) of roughly 13,000 compounds showed an effect of 50% or more. This is one part of the list.
# Tested on: P. falciparum stage V gametocytes
# Design: BacTiter-Glo ATP luminescence viability of purified stage V gametocytes in 384-well plates, per cent inhibition versus DMSO
# Conditions: 48 h, 5 µM, inhibitor
Compound,% Inhibition,% Inhibition (% Inhibition)
COc1cc(F)c2ncc(C#N)c(CCN3CCC(NCc4ccc5c(c4)OCCO5)CC3)c2c1 [TCMDC-135367],11.13%,–
NS(=O)(=O)c1cccc(Br)c1 [TCMDC-123819],-1.825%,–
Cc1nc(-c2nc(NCc3ccncc3)ncc2-c2ccsc2)sc1C [TCMDC-125359],15.84%,–
O=C(Nc1cccc(-c2nn3ccccc3c2-c2ccnc(Nc3cccc(N4CCCC4=O)c3)n2)c1)c1cc(F)ccc1F [TCMDC-135850],10.23%,–
O=C(Nc1ccc(Cl)cc1Cl)N[C@H]1CCN(CCCCCNC(=O)C2CC2c2ccc(Cl)c(Cl)c2)C1 (stereo partly drawn) [TCMDC-136268],-5.844%,–
O=C(Cn1c(CCc2cccc(F)c2F)nc(=O)c2cccnc21)N(Cc1ccc(-c2ccc(C(F)(F)F)cc2)cc1)C1CCN(C2CCSCC2)CC1 [TCMDC-136559],46.52%,–
Cc1ccc(F)c(C(=O)Nc2cccc(-c3nn4ccccc4c3-c3ccnc(Nc4cccc(F)c4)n3)c2)c1F [TCMDC-135846],-36.31%,–
Cc1cc(C)c(-c2n[nH]c3c2C(c2cccc(Cl)c2)N(Cc2ccco2)C3=O)c(O)c1 (stereo not drawn) [TCMDC-125307],-65.67%,–
NC1CCN(c2cnn(Cc3cccc(NC(=O)Nc4ccc(-c5ccccc5)cc4)c3)c(=O)c2Cl)CC1 [TCMDC-141930],54.32%,–
OC(CNCc1ccccc1OCc1ccccc1)c1cccc(Br)c1 (stereo not drawn) [TCMDC-140734],51.74%,–
Cc1[nH]c2ccc(NS(C)(=O)=O)cc2c1C1CCN(CC2CCN(C(=O)/C=C/c3ccc(Cl)c(Cl)c3)CC2)CC1 [TCMDC-140125],-39.53%,–
COc1cc(CCN(C)Cc2ccc(OC)c(OC)c2)ccc1NC(=O)c1cccc2c(=O)c3cccc(F)c3[nH]c12 [TCMDC-131854],37.94%,–
CC(C)C1c2ccc(O)cc2CC2C(=O)N(C3CCCCC3)C(=O)N21 (stereo not drawn) [TCMDC-138120],28.46%,–
Cc1c(C)n(C2CCCCC2)c2ncnc(OC3CCN(CC(=O)NC4CC4)CC3)c12 [TCMDC-124853],15.8%,–
C=CC[C@H](C[C@H](O)[C@H](Cc1ccccc1)NC(=O)c1nn(-c2ccccc2)nc1C)C(=O)NC1CCCCC1 [TCMDC-141422],-47.48%,–
CC(CN1CCN(CC(c2ccc(F)cc2)N2CCN(C)CC2)CC1)C(=O)c1ccc(O)cc1 (stereo not drawn) [TCMDC-125496],29.96%,–
NC(=O)c1ccccc1Nc1nc(Nc2cccc(N3CCN(CCO)CC3)c2)ncc1Cl [TCMDC-134114],94.95%,–
CCN(CC)CCNC(=O)c1ccc(N=Cc2c(O)[nH]c3ccc(S(=O)(=O)Cc4c(Cl)cccc4Cl)cc23)cc1 [TCMDC-135945],35.17%,–
CC1=C(C(=O)OC(C)C)C(c2ccccc2Cl)C2=C(CC(c3ccccc3)CC2=O)N1 (stereo not drawn) [TCMDC-125608],34.25%,–
Cc1nc(N)nc(N)c1-c1cccc(Cl)c1 [TCMDC-137375],13.21%,–
Cc1cc(Oc2ccc(-n3ccnc3)cc2)nc(N2CCN(CCCN3CCCC3)CC2)n1 [TCMDC-132208],34.43%,–
COc1cccc(COCC(O)CN(CCc2ccccn2)C(=O)c2ccccc2F)c1 (stereo not drawn) [TCMDC-141311],5.48%,–
C=CCOc1ccc(Cc2cnc(N)nc2N)cc1CCC [TCMDC-137639],-18.38%,–
CN(Cc1cnc2nc(N)nc(N)c2n1)c1ccc(C(=O)N[C@H](CCC(=O)OC(C)(C)C)C(=O)N[C@@H](CCC(=O)OC(C)(C)C)C(=O)OC(C)(C)C)cc1 [TCMDC-137262],-6.983%,–

Compound,% Inhibition,% Inhibition (% Inhibition)
C[C@@H]([C@@H](CCCCc1ccccc1)C(=O)N[C@H](C(=O)Nc1cccnc1)C(C)(C)C)N(O)C=O [TCMDC-138380],-15.27%,–
COc1ccc2[nH]cc(C3CCN(Cc4ccc(NC(=O)c5ccc(-c6ccccc6)cc5)cc4)CC3)c2c1 [TCMDC-139069],7.748%,–
Cc1[nH]c2c(C)cccc2c1C1CCN(CCC2CCN(C(=O)/C=C/c3ccc(Cl)c(Cl)c3)CC2)CC1 [TCMDC-139803],38.01%,–
O=C(NCCCCN1CCCC2c3ccc(O)cc3CCC21)c1ccc(-c2ccccc2)cc1 (stereo not drawn) [TCMDC-139084],–,-62.82%
COc1ccccc1-c1sccc1C(=O)NC1(c2cc(Cl)cc(Cl)c2)CCCC1 [TCMDC-136461],-44%,–
Cc1ccccc1C1CCN(C2CCC(NC(=O)/C=C/c3cccc(F)c3F)CC2)CC1 (stereo not drawn) [TCMDC-133525],-91.19%,–
COc1cc(C(F)(F)F)cc2[nH]c(CNCCCNc3nc4ccccc4[nH]3)cc12 [TCMDC-140013],19.83%,–
O=c1[nH]c2c(c(O)c1[N+](=O)[O-])CCC2 [TCMDC-131385],-1.405%,–
CSc1ccc(CN2CCC(NC(=O)c3ccc(-c4ccc(N(C)C)cc4)s3)CC2)cc1 [TCMDC-134342],-80.35%,–
COc1cc(OC)cc(-c2nn(-c3ccc([N+](=O)[O-])cc3Cl)c(=S)n2CC2CCCO2)c1 (stereo not drawn) [TCMDC-135129],88.54%,–
CC(C)(C)c1ccc(NC(=O)c2ccc(CN3CCCN(Cc4ccsc4)CC3)cc2)cc1 [TCMDC-136445],-5.74%,–
Cn1nccc1C(=O)NCCNCc1ccc(-c2ccc(-c3nc4cc(F)ccc4[nH]3)cc2)cc1.O=C(O)C(F)(F)F [TCMDC-133012],-30.72%,–
Nc1nc(Cc2ccc(Cl)cc2)nc(Cc2ccc(Cl)cc2)n1 [TCMDC-137497],78.01%,–
c1ccc(CNc2nc(NCCc3cnc[nH]3)nc(N3CCCC4CCCCC43)n2)cc1 (stereo not drawn) [TCMDC-139742],0.6761%,–
NC(=NCc1ccccc1Cl)NCCc1c[nH]c2ccccc12 [TCMDC-138012],-46.58%,–
CC(C)N(CCOc1ccc2c(c1)N(C(=O)Nc1ccc(Cl)c(Cl)c1)CC2)C(C)C [TCMDC-140254],8.096%,–
COc1ccc(CNC(=O)Nc2cc3cc(-c4ccc(CN5CCCC5)cc4)ccc3n3c(C)nnc23)cc1 [TCMDC-136720],98.19%,–
Cc1c(N)ccc2[nH]c(-c3ccc(N)cc3)nc12 [TCMDC-124242],91.56%,–
COC(=O)c1ccc(CC(C)NCC(O)c2cccc(Cl)c2Cl)cc1 (stereo not drawn) [TCMDC-131483],20.31%,–
Cc1cccc2[nH]c(-c3ccc(-c4ccc(CN5CCN(CCO)CC5)cc4)cc3)nc12 [TCMDC-133033],4.83%,–
CCOC(=O)c1cn(CC)c2cc(N(C)CCc3ccc(OC)c(OC)c3)c(F)cc2c1=O [TCMDC-124159],16.46%,–
O=C(Nc1ccc(F)c(F)c1)c1ccc(CN2CCCN(Cc3cccc(F)c3)CC2)cc1 [TCMDC-136389],9.307%,–
Cc1ccc(-c2nc(NC(=O)Nc3ccc(C(F)(F)F)cc3)sc2C)cc1Cl [TCMDC-125584],10.27%,–
O=C(NCc1cccc2ccccc12)[C@@H]1CCCN1C(=O)c1ccc(O)c(-c2ccc(Cl)c(Cl)c2)c1 [TCMDC-140876],16.61%,–

Compound,% Inhibition,% Inhibition (% Inhibition)
CC1(C)N=C(N)N=C(N)N1OCCCOc1cc(Cl)ccc1Cl [TCMDC-131679],20.73%,–
CNCCNCc1cccc(-c2cccc(-c3nc4ccc(C(F)(F)F)cc4[nH]3)c2)c1 [TCMDC-132827],52.85%,–
COc1ccc(S(=O)(=O)N2CCC(NS(=O)(=O)c3ccc(F)cc3)CC2)cc1 [TCMDC-123512],11.24%,–
Cc1ccc(NCC(=O)Nc2ccc(F)c(Cl)c2)cc1S(=O)(=O)N1CCOCC1 [TCMDC-123553],-4.453%,–
Cc1ccc(CNC(=O)[C@H](CCCN)Nc2cc(C)nc(NCC3CCCCC3)n2)cc1 [TCMDC-134923],95.63%,–
CCN(CC)CCN(Cc1ccc(-c2ccc(C(F)(F)F)cc2)cc1)C(=O)Cn1c(CCc2cccc(F)c2F)nc(=O)c2cc(F)c(F)cc21 [TCMDC-141089],67.52%,–
CC(C)CCNCc1c(O)ccc2ccccc12 [TCMDC-137596],6.02%,–
Cc1ccc2[nH]c(-c3ccc(/C=C/C(=O)NC4CCN(Cc5ccccc5)CC4)cc3)nc2c1C [TCMDC-140451],-45.16%,–
COc1ccc2ncc(F)c(CCN3CCC(NCc4cc(F)c5c(c4)OCCO5)CC3)c2n1 [TCMDC-135849],84.79%,–
CN1CCCN(Cc2ccc(-c3cccc(NC(=O)c4cccc(F)c4)c3)cc2)CC1 [TCMDC-132646],-5.89%,–
CC(C)COc1ccc(Cl)cc1Cc1ccc(-c2nc3c(cnc4ccccc43)[nH]2)o1 [TCMDC-136650],61.46%,–
CC(=O)N1N=C(c2ccc(F)cc2)Sc2c1nc(-c1ccccc1)n2C(C)=O [TCMDC-125192],62.08%,–
Cc1ccc(S(=O)(=O)NC2CCN(CCNC(=O)Nc3cc(C)nc4ccccc34)C2)cc1 (stereo not drawn) [TCMDC-136143],91.8%,–
N#Cc1ccc2c(c1)CCN(CCC1CCC(Nc3ncnc4ccccc34)CC1)C2 (stereo not drawn) [TCMDC-139358],-22.56%,–
CC1(C)N=C(N)NC(Nc2ccc(F)c(F)c2)=N1 [TCMDC-123533],-23.61%,–
Cc1c(S(=O)(=O)Nc2ccc3ccn(CCN(C)C)c3c2)sc2ccc(Cl)cc12 [TCMDC-139126],-31.84%,–
NCc1cccc(-c2cccc(CN(C(=O)Nc3ccccc3)C3CCN(Cc4ccccc4)CC3)c2)c1 [TCMDC-140583],102.4%,–
Cc1cc(NC(=O)c2cccs2)ccc1OC1CCN(Cc2ccc(F)cc2)CC1 [TCMDC-133743],2.358%,–
CCCCC(NCC)c1ccc(OCCOc2ccc(C(CCCC)NCC)cc2)cc1 (stereo not drawn) [TCMDC-137612],115.6%,–
OC(CNC1CCCCC1)Cn1c2ccc(Br)cc2c2cc(Br)ccc21 (stereo not drawn) [TCMDC-124059],90.2%,–
COc1ccc(CCNc2ccnc3cc(Cl)ccc23)cc1OC [TCMDC-138550],-32.91%,–
CC1CN(c2ccc(NC(=O)c3ccsc3)cc2C(=O)N2CCN(Cc3ccc(C(C)(C)C)cc3)CC2)CC(C)O1 (stereo not drawn) [TCMDC-139281],17.04%,–
CCCNCc1ccc(-c2ccc(CN(CCOC)C(=O)c3ccc([N+](=O)[O-])c(C)c3)cc2)nc1 [TCMDC-141544],54.62%,–
N=c1n(CCN2CCCCC2)c2ccccc2n1CC(O)c1ccc(Cl)c(Cl)c1 (stereo not drawn) [TCMDC-124064],91.16%,–
